Reference: ChEMBL document CHEMBL4303122, “Identification of potential treatments for COVID-19 through artificial intelligence-enabled phenomic analysis of human cells infected with SARS-CoV-2” (2020)
In all, about 1,600 compounds were measured (“Hit score”: median about 0.13, highest 2% from about 0.46 on). Only a selection was taken, and the highest values are over-represented in it overall.

system: SARS-CoV-2; experiment: Antiviral activity against SARS-CoV-2 (USA-WA1/2020 strain) measured by imaging in HRCE cells at MOI 0.4 after 96 hrs (reported as hit score from 0-1 for on-disease vs off-disease activity: scores >0.6 considered hits); type: functional, Homo sapiens

Structure (SMILES) | Hit score
CN1CC(=O)N2[C@H](c3ccc4c(c3)OCO4)c3[nH]c4ccccc4c3C[C@@H]2C1=O | 0.2898
CC(C)(C)NC[C@H](O)COc1ccccc1C1CCCC1 [PENBUTOLOL] | 0.4905
CC(C)OC(=O)CCC/C=C\C[C@@H]1[C@@H](/C=C/C(F)(F)COc2ccccc2)[C@H](O)C[C@@H]1O [TAFLUPROST] | 0.14
C[C@]1(Cn2ccnn2)[C@H](C(=O)O)N2C(=O)C[C@H]2S1(=O)=O [TAZOBACTAM] | 0.04532
CC(C)NC[C@@H](O)COc1cccc2ccccc12 [DEXPROPRANOLOL] | 0.4686
CC1(C)S[C@@H]2[C@H](NC(=O)Cc3ccccc3)C(=O)N2[C@H]1C(=O)O [PENICILLIN G] | 0.164
COC(=O)C[C@](O)(CCC(C)(C)O)C(=O)O[C@@H]1C(OC)=C[C@]23CCCN2CCc2cc4c(cc2[C@H]13)OCO4 [HARRINGTONINE] | 0.07403
CN(C)C(=O)Oc1cc(OC(=O)N(C)C)cc(C(O)CNC(C)(C)C)c1 (stereo unspecified) [BAMBUTEROL] | 0.1323
CO[C@H]1C[C@@H]2CC[C@@H](C)[C@@](O)(O2)C(=O)C(=O)N2CCCC[C@H]2C(=O)O[C@H]([C@H](C)C[C@@H]2CC[C@@H](O)[C@H](OC)C2)CC(=O)[C@H](C)/C=C(\C)[C@@H](O)[C@@H](OC)C(=O)[C@H](C)C[C@H](C)/C=C/C=C/C=C/1C [SIROLIMUS] | 0.6828
CN1[C@@H]2CC[C@H]1C[C@@H](OC(=O)[C@H](CO)c1ccccc1)C2 [HYOSCYAMINE] | 0.0469
COc1ccccc1OCC(O)CO (stereo unspecified) [GUAIFENESIN] | 0.2008
N#C[C@@]1(c2ccc3c(N)ncnn23)O[C@H](CO)[C@@H](O)[C@H]1O [GS-441524] | 0.865
Nc1ncnc2c1ncn2[C@@H]1O[C@H](CO)[C@@H](O)[C@@H]1O [VIDARABINE] | -0.02251
COc1cc2nccc(Oc3ccc(NC(=O)Nc4cc(C)on4)c(Cl)c3)c2cc1OC [TIVOZANIB] | 0.1611
C#C[C@]1(O)CC[C@H]2[C@@H]3CCC4=Cc5oncc5C[C@]4(C)[C@H]3CC[C@@]21C [DANAZOL] | 0.2899
C=C1CC[C@H](O)C/C1=C/C=C1\CCC[C@]2(C)[C@@H]([C@H](C)CCCC(C)(C)O)CC[C@@H]12 [CALCIFEDIOL ANHYDROUS] | 0.4579
O=P(O)(O)C(Sc1ccc(Cl)cc1)P(=O)(O)O [TILUDRONIC ACID] | 0.04613
CO[C@@]1(NC(=O)C2SC(=C(C(N)=O)C(=O)O)S2)C(=O)N2C(C(=O)O)=C(CSc3nnnn3C)CS[C@@H]21 (stereo partly specified) [CEFOTETAN] | 0.1396
CC(C)NCC(O)COc1ccc(CCOCC2CC2)cc1 (stereo unspecified) [BETAXOLOL] | 0.2742
CCn1c(=O)c2c(nc(/C=C/c3ccc(OC)c(OC)c3)n2C)n(CC)c1=O [ISTRADEFYLLINE] | 0.1372
OC(CCN1CCCC1)(c1ccccc1)C1CCCCC1 (stereo unspecified) [PROCYCLIDINE] | 0.2175
C[C@H](O)[C@H](O)[C@H]1CNc2nc(N)[nH]c(=O)c2N1 [SAPROPTERIN] | 0.04545

Structure (SMILES) | Hit score
CCN(CC)C(=O)Nc1ccc(OCC(O)CNC(C)(C)C)c(C(C)=O)c1 (stereo unspecified) [CELIPROLOL] | 0.5089
CN[C@@H](C)[C@H](O)c1ccccc1.Cl [EPHEDRINE HYDROCHLORIDE] | 0.3718
CC/C=C\C/C=C\C/C=C\C/C=C\C/C=C\CCCC(=O)O [ICOSAPENT] | 0.1484
CC(C)(O)CNc1nc(Nc2ccnc(C(F)(F)F)c2)nc(-c2cccc(C(F)(F)F)n2)n1 [ENASIDENIB] | 0.1439
CCCCCCCC/C=C/CCCCCCCC(=O)OC[C@H]1O[C@@H](n2ccc(N)nc2=O)C(F)(F)[C@@H]1O [GEMCITABINE ELAIDATE] | 0.08488
N#Cc1cc2c(cc1[N+](=O)[O-])=NC(=O)C(=O)N=2 | 0.1284
CCCC(CCC)C(=O)O.CCCC(CCC)C(=O)[O-].[Na+] [DIVALPROEX SODIUM] | 0.2277
CC(C)OC(=O)[C@H](C)N[P@@](=O)(OC[C@H]1O[C@@H](n2ccc(=O)[nH]c2=O)[C@](C)(F)[C@@H]1O)Oc1ccccc1 | 0.2594
CC1(C)O[C@@H]2[C@@H](CO[C@@]3(COS(N)(=O)=O)OC(C)(C)O[C@@H]23)O1 [TOPIRAMATE] | 0.1748
CN(C(=O)C(Cl)Cl)c1ccc(O)cc1 [DILOXANIDE] | -0.0329
NCCCC[C@H](N)C(=O)O.N[C@@H](CSCC(=O)O)C(=O)O.O | 0.1749
CC1(C)S[C@@H]2[C@H](NC(=O)[C@H](NC(=O)N3CCN(S(C)(=O)=O)C3=O)c3ccccc3)C(=O)N2[C@H]1C(=O)O [MEZLOCILLIN] | 0.1621
CC(CCC(=O)O)[C@H]1CCC2C3C[C@H](O)[C@@H]4C[C@H](O)CC[C@]4(C)C3CC[C@@]21C (stereo partly specified) | 0.1858
Cc1ccc2c(c1)[C@]13CCCC[C@@H]1[C@H](C2)N(C)CC3 [DIMEMORFAN] | 0.08461
COc1ccc(NC(=O)c2ccc(C(=N)N(C)C)cc2)c(C(=O)Nc2ccc(Cl)cn2)c1 [BETRIXABAN] | 0.004778
CCCCc1oc2ccc(NS(C)(=O)=O)cc2c1C(=O)c1ccc(OCCCN(CCCC)CCCC)cc1 [DRONEDARONE] | 0.03796
C=C1/C(=C\C=C2/CCC[C@]3(C)[C@@H]([C@H](C)CC[C@@H](O)C(C)C)CC[C@@H]23)C[C@@H](O)C[C@@H]1O [TACALCITOL] | 0.4469
CC(C)(C)C(=O)OCC(=O)[C@H]1CC[C@H]2[C@@H]3CCC4=CC(=O)CC[C@]4(C)[C@H]3CC[C@]12C [DESOXYCORTICOSTERONE PIVALATE] | 0.2223
CCC(c1ccccc1)c1c(O)c2ccccc2oc1=O (stereo unspecified) [PHENPROCOUMON] | 0.1829
C=CCNc1nc(NCC=C)nc(N2CCN(C(c3ccc(F)cc3)c3ccc(F)cc3)CC2)n1 [ALMITRINE] | 0.7206
CC(C)NCC(O)COc1cccc2ccccc12 (stereo unspecified) [PROPRANOLOL] | 0.3664
CC(=O)c1c(C)c2cnc(Nc3ccc(N4CCNCC4)cn3)nc2n(C2CCCC2)c1=O [PALBOCICLIB] | 0.007482

Structure (SMILES) | Hit score
COc1ccccc1OCCNCC(O)COc1cccc2[nH]c3ccccc3c12 (stereo unspecified) [CARVEDILOL] | 0.5244
CO[C@]12C[C@@H](COC(=O)c3cncc(Br)c3)CN(C)[C@@H]1Cc1cn(C)c3cccc2c13 [NICERGOLINE] | 0.1321
COc1ccc(CN2CCN(C(c3ccc(F)cc3)c3ccc(F)cc3)CC2)c(OC)c1OC [LOMERIZINE] | -0.04979
OC(CCN1CCCCC1)(c1ccccc1)C1CCCCC1 (stereo unspecified) [TRIHEXYPHENIDYL] | 0.4673
N=C(NCCCCCCNC(=N)NC(=N)Nc1ccc(Cl)cc1)NC(=N)Nc1ccc(Cl)cc1 [CHLORHEXIDINE] | 0.08739
C=C1c2c(Cl)ccc(O)c2C(=O)C2=C(O)[C@]3(O)C(=O)C(C(N)=O)=C(O)[C@@H](N(C)C)[C@@H]3[C@@H](O)[C@H]12.O=C(O)c1cc(S(=O)(=O)O)ccc1O [MECLOCYCLINE SULFOSALICYLATE] | 0.1338
O=C(Nc1ccc(Cl)cc1)Nc1ccc(Cl)c(Cl)c1 [TRICLOCARBAN] | 0.4616
Cc1cn(-c2cc(NC(=O)c3ccc(C)c(Nc4nccc(-c5cccnc5)n4)c3)cc(C(F)(F)F)c2)cn1 [NILOTINIB] | 0.4816
CCCCCC(=O)O[C@]1(C(C)=O)CC[C@H]2[C@@H]3CCC4=CC(=O)CC[C@]4(C)[C@H]3CC[C@@]21C [HYDROXYPROGESTERONE CAPROATE] | 0.1371
Cc1ccc(C(=O)Nc2ccc(CN3CCN(C)CC3)c(C(F)(F)F)c2)cc1C#Cc1cnc2cccnn12 [PONATINIB] | 0.5086
COc1cc2c(Oc3ccc4[nH]c(C)cc4c3F)ccnc2cc1OCC1(N)CC1 [CATEQUENTINIB] | 0.165
O=C(O)[C@@H]1CCCN1 [PROLINE] | 0.14
O=C(O[C@H]1C[C@H]2CC[C@@H](C1)[N+]21CCCC1)C(O)(c1ccccc1)c1ccccc1 [TROSPIUM] | 0.08693
CC(COc1ccccc1Cc1ccccc1)N1CCCCC1 (stereo not drawn) [BENPROPERINE] | 0.02777
NS(=O)(=O)c1cc(-c2nnn[nH]2)c(NCc2cccs2)cc1Cl [AZOSEMIDE] | 0.09549
NC(=O)[C@@H]1CC[C@@H]2CN1C(=O)N2OS(=O)(=O)[O-].[Na+] [AVIBACTAM SODIUM] | 0.2969
CCC(C)(Oc1ccc(C2(c3ccc(OC(C)(CC)C(=O)O)cc3)CCCCC2)cc1)C(=O)O (stereo unspecified) [CLINOFIBRATE] | 0.1194
C=CCc1ccccc1OCC(O)CNC(C)C (stereo unspecified) [ALPRENOLOL] | 0.3773
N[C@@H](CCN[C@@H](CCN1CC[C@H]1C(=O)O)C(=O)O)C(=O)O | 0.1041
C=C1CC[C@H](O)C/C1=C/C=C1\CCC[C@]2(C)[C@@H]([C@H](C)CC[C@@H](O)C(C)(C)O)CC[C@@H]12 [SECALCIFEROL] | 0.3632
CCc1cc(/C(C)=N/OCc2ccc(C3CCCCC3)c(C(F)(F)F)c2)ccc1CN1CC(C(=O)O)C1 [SIPONIMOD] | -0.1293
CCCCCCOC(=O)CCC(=O)CN [HEXAMINOLEVULINATE] | 0.1128
